We go through 13 compounds from PubChem BioAssay (NCATS).

One experiment concerns GB4. The experiment can be described thus: qHTS profiling for inhibitors of Plasmodium falciparum proliferation (AID 504749). Particulars: P. falciparum in erythrocytes, SYBR Green DNA, 72 h; series mostly up to 28.7 µM. The method in brief:
(§1)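 Infected RBCs, 0.3% parasitemia/2.5% Hct final; cpd 72 h, 37 C, 5% CO2; lysis buffer with saponin/triton/SYBR Green I, o/n RT dark; FI 485/535; norm. to artemisinin (0.29 uM) and DMSO.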

In the next experiment the test system is HB3. Described as above. Particulars: P. falciparum in erythrocytes, SYBR Green DNA, 72 h; series mostly up to 28.7 µM. The method, boiled down:
as §1

A further experiment concerns ICS. The description is as above. Particulars: P. falciparum in erythrocytes, SYBR Green DNA, 72 h; series mostly up to 28.7 µM. The method, boiled down:
as §1

The subject of the next experiment is N140. Described as above. Conditions: P. falciparum in erythrocytes, SYBR Green DNA, 72 h; series mostly up to 28.7 µM. The method, boiled down:
as §1

The test system of another experiment is P93_24. Described as above. Conditions: P. falciparum in erythrocytes, SYBR Green DNA, 72 h; series mostly up to 28.7 µM. The method, boiled down:
as §1

A further experiment has as its system P94_40. The description is as above. Conditions: P. falciparum in erythrocytes, SYBR Green DNA, 72 h; series mostly up to 28.7 µM. The method, boiled down:
as §1

The next experiment concerns PAD. The experiment is described as above. Conditions: P. falciparum in erythrocytes, SYBR Green DNA, 72 h; series mostly up to 28.7 µM. The method, boiled down:
as §1

The next experiment has as its system PC15. Described as above. Conditions: P. falciparum in erythrocytes, SYBR Green DNA, 72 h; series mostly up to 28.7 µM. The method, boiled down:
as §1

The next experiment relates to TAB109. The experiment is described as above. Conditions: P. falciparum in erythrocytes, SYBR Green DNA, 72 h; series mostly up to 28.7 µM. The method, boiled down:
as §1

In another experiment the test system is TAB165. The description is as above. Particulars: P. falciparum in erythrocytes, SYBR Green DNA, 72 h; series mostly up to 28.7 µM. The method, boiled down: as §1
Another experiment concerns W2. The experiment is described as above. Particulars: P. falciparum in erythrocytes, SYBR Green DNA, 72 h; series mostly up to 28.7 µM. The method, boiled down: as §1
A further experiment deals with CRL-7250. The experiment can be described thus: Cytotoxic Profiling of Annotated Libraries Using Quantitative High-Throughput Screening (AID 1296008). On max response: on the % scale 0 is the no-effect control and ±100 the full control effect. Particulars: Five cell lines viability, CellTiter-Glo ATP luminescence, 48-72 h; max response: stronger effect = lower value. The method in brief:
(§2)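 Cytotoxicity was measured as CellTiter-Glo ATP luminescence, read after 10 min at room temperature. Compound treatment of the cells lasted 48 or 72 hr at 37 degrees Celsius in a qHTS format.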
Background: Cellular ATP, detected with luciferase, serves as a proxy for viable cell number.

The next experiment deals with HEK293. The description is as above. Conditions: Five cell lines viability, CellTiter-Glo ATP luminescence, 48-72 h; max response: stronger effect = lower value. The method, boiled down:
as §2

The subject of another experiment is HaCat. The description is as above. Conditions: Five cell lines viability, CellTiter-Glo ATP luminescence, 48-72 h; max response: stronger effect = lower value. The method, boiled down:
as §2

Another experiment concerns KB-3-1. The description is as above. Conditions: Five cell lines viability, CellTiter-Glo ATP luminescence, 48-72 h; max response: stronger effect = lower value. The method, boiled down: as §2
The test system of a further experiment is JCK. Description: qHTS profiling for inhibitors of Plasmodium falciparum proliferation (AID 504749). Conditions: P. falciparum in erythrocytes, SYBR Green DNA, 72 h; series mostly up to 28.7 µM. The method in brief:
as §1
(Quantitative high-throughput screening tests each substance at several concentrations.)

The next experiment has as its system PC26. The description is as above. Particulars: P. falciparum in erythrocytes, SYBR Green DNA, 72 h; series mostly up to 28.7 µM. The method, boiled down:
as §1

In another experiment the test system is PC49. Described as above. Conditions: P. falciparum in erythrocytes, SYBR Green DNA, 72 h; series mostly up to 28.7 µM. The method, boiled down: as §1
Another experiment relates to SC27B. The description is as above. Particulars: P. falciparum in erythrocytes, SYBR Green DNA, 72 h; series mostly up to 28.7 µM. The method in brief:
as §1

The test system of the next experiment is TAB113. Described as above. Particulars: P. falciparum in erythrocytes, SYBR Green DNA, 72 h; series mostly up to 28.7 µM. The method in brief:
as §1

“And” between values parts separate entries of the source, which are not always exact repeats. Identical values can stand only once. Inconclusive results are not listed. Where a structure was tested more than once in an assay, its records may differ in their call. Unmarked numbers belong to inactive results. The source made the active and inactive calls. The call rests on the fitted dose curve; in most records, active means well fitted inhibition curve with a large enough effect; inconclusive means small, poorly fitted or top-dose-only effect; inactive means flat fitted curve, though single readings scatter.
Further: nearly all actives have a fitted effect of over 60% in size.
Potency means the concentration at half of the fitted maximal effect.

With `NC(N)=NC(=O)c1nc(Cl)c(N)nc1N`, the Potency was 15.1 µM (active) in the experiment with GB4; 11.2 µM (active) in the experiment with HB3; 2.24 µM (active) with ICS; 8.91 µM (active) in the experiment on N140; 7.08 µM (active) with P93_24; 12.6 µM (active) in the experiment with P94_40. The Potency in the experiment with PAD is 8.91 µM (active); in the experiment on PC15, 7.08 µM (active); in the experiment with TAB109, 10 µM (active); in the experiment with TAB165 it was 11.2 µM (active); in the experiment with W2 it was 2.13 µM (active). Further, the max response in the experiment with CRL-7250 was -0.0311%; in the experiment with HEK293 it was -13.2% and 2.01%; in the experiment with HaCat it was -3.73%. Further, the call in the experiment on CRL-7250, in the experiment on HaCat and in the experiment with KB-3-1 was inactive.

In the case of `C[C@]12CCC(=O)C=C1CC[C@@H]1[C@@H]2[C@@H](O)C[C@@]2(C)[C@H]1CC[C@]2(O)C(=O)CO`, the max response in the experiment with CRL-7250 is 3.48%; with HEK293 it was -3.59%.

For `Cc1ccnc(NS(=O)(=O)c2ccc(NC(=O)Nc3ccc(S(=O)(=O)Nc4nccc(C)n4)cc3)cc2)n1`, in the experiment on CRL-7250, the Potency is 0.372 µM (active) and the max response was -2.52%. Besides, in the experiment on HEK293, the Potency is 0.418 µM (active) and the max response was -3.29%. Further, in the experiment with KB-3-1, the Potency is 2.35 µM (active) and the compound was classed as inactive.

As for `CCCCNc1cc(C(=O)O)cc(S(N)(=O)=O)c1Oc1ccccc1`, the Potency entry in the experiment on GB4, in the experiment with HB3, in the experiment with ICS, in the experiment with JCK, in the experiment on N140 and in the experiment with P93_24 was “inactive” each time. In addition, the Potency entry in the experiment on P94_40, in the experiment with PAD, with PC15, in the experiment with PC26, in the experiment on PC49 and in the experiment on SC27B was “inactive” throughout. Besides, the Potency result with TAB109, in the experiment with TAB113, in the experiment with TAB165 and in the experiment with W2 was “inactive” each time. Further, the max response is 0.377% in the experiment with CRL-7250; 2.91% in the experiment with HEK293; 2.18% with HaCat; -8.24% and 0.128% in the experiment on KB-3-1. The outcome in the experiment on CRL-7250, in the experiment with HEK293 and in the experiment on HaCat was inactive.

In the case of `COc1ccc([C@@H]2CC(=O)c3c(O)cc(O[C@@H]4O[C@H](CO[C@@H]5O[C@@H](C)[C@H](O)[C@@H](O)[C@@H]5O)[C@@H](O)[C@H](O)[C@@H]4O)cc3O2)cc1O`, the max response in the experiment on CRL-7250 was -5.3%; with HaCat it was -2.14% and 4.84%; in the experiment with KB-3-1 it was 2.27%. Also, the outcome in the experiment on CRL-7250, with HEK293 and in the experiment on KB-3-1 was inactive.

Regarding `Cc1[nH]c(=O)c(C#N)cc1-c1ccncc1`, the Potency result in the experiment with GB4, in the experiment with HB3, in the experiment on ICS, with JCK, with N140 and with P93_24 was “inactive” throughout. The Potency result in the experiment on P94_40, in the experiment with PAD, in the experiment on PC15, with PC26, with PC49 and in the experiment with SC27B was “inactive” in each case. For the same compound, the Potency result in the experiment with TAB109, with TAB113, in the experiment on TAB165 and in the experiment on W2 was “inactive” in each case. The max response in the experiment with CRL-7250 was 1.86% and -12.7%; in the experiment with HEK293, -9.35%; in the experiment on HaCat it was 4.3% and 4.05% and -9.78%; in the experiment with KB-3-1, 6.66% and -5.96% and -18.3%. The compound was called inactive with CRL-7250 and in the experiment on HEK293.

For `COc1ccc(CCN2CCN(CCCc3ccccc3)CC2)cc1OC`, the call with CRL-7250 and with HaCat was inactive. For the same compound, the Potency in the experiment on HEK293 was 6.51 µM (active). In addition, the max response with HEK293 is -22.2%; in the experiment on KB-3-1, 0.435% and -5.04%.

Take `N=c1nc(N2CCCCC2)cc(N)n1O`: the Potency entry with GB4, in the experiment with HB3, in the experiment on ICS, in the experiment on JCK, with N140 and with P93_24 was “inactive” throughout. For the same compound, the Potency result in the experiment on P94_40, in the experiment on PAD, with PC15, in the experiment on PC26, in the experiment with PC49 and in the experiment on SC27B was “inactive” each time. Moreover, the Potency entry with TAB109, in the experiment with TAB113, with TAB165 and with W2 was “inactive” throughout. Also, the max response is -9.52% and -1.74% in the experiment on CRL-7250; 3.36% in the experiment on HEK293. For the same compound, the call in the experiment on HEK293 and in the experiment with HaCat was inactive.

On to `C[C@@H]1CN(Cc2ccc(F)cc2)[C@@H](C)CN1C(=O)c1cc2c(C(=O)C(=O)N(C)C)cn(C)c2cc1Cl`, for which, in the experiment with CRL-7250, the max response was 4.08% and the call was inactive. Besides, in the experiment with KB-3-1, the max response is 6.97% and -3.16%.

In the case of `Cc1cnc(NC(=O)C2=C(O)c3ccccc3S(=O)(=O)N2C)s1`, the result in the experiment on CRL-7250, in the experiment on HEK293 and in the experiment with HaCat was inactive. Besides, the max response was -0.932% with HEK293; -5.8% and -11.4% and -4.48% in the experiment with KB-3-1.

Take `O=c1n(CCCN2CCN(c3cccc(Cl)c3)CC2)nc2ccccn12`: the Potency result in the experiment with GB4, in the experiment with HB3, with ICS, with JCK, with N140 and in the experiment with P93_24 was “inactive” each time. For the same compound, the Potency result with P94_40, in the experiment on PAD, in the experiment on PC15, with PC26, in the experiment on PC49 and with SC27B was “inactive” throughout. The Potency entry in the experiment with TAB109, in the experiment on TAB113, in the experiment with TAB165 and in the experiment with W2 was “inactive” in each case. The max response was -10.4% in the experiment with CRL-7250; 2.07% and 1.71% in the experiment with HEK293; -8.88% in the experiment with HaCat; -0.946% and 1.57% in the experiment with KB-3-1. Further, the call with CRL-7250 and in the experiment with HaCat was inactive.

On to `O=C1CCCC2=C1C(c1[nH]ncc1Cl)N=C(Nc1nc3ccccc3o1)N2` (centres undefined), for which, in the experiment with CRL-7250, the max response was 2.7% and the outcome was inactive. In addition, in the experiment on KB-3-1, the max response is 5.25% and the compound was classed as inactive.

Turning to `O=NN(CCCl)C(=O)NCCCl`, the Potency entry with HB3, in the experiment with JCK, in the experiment with N140, in the experiment with P93_24, in the experiment with P94_40 and with PAD was “inactive” in each case. Moreover, the Potency result with PC15, in the experiment on PC26, in the experiment on PC49, with SC27B, in the experiment with TAB109 and in the experiment with TAB113 was “inactive” throughout. Further, the Potency entry in the experiment on TAB165 is “inactive”. The max response is -1.64% in the experiment with CRL-7250; -4.95% in the experiment with HaCat; 10.2% and 5.9% in the experiment on KB-3-1. Moreover, the result with CRL-7250 and with HaCat was inactive. The outcome in the experiment with HEK293 is “inactive; activator”.
